The panel holds about 83,000 compounds, 20% with a hit somewhere; the sample as a whole holds those more often.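 Each cell line was grown in a 96-well plate and treated with one concentration of compound for 48 hours. Values below 10 were considered active.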 Active and inactive are the calls of the source.

In the experiment the test system is MDA-MB-468 breast. The experiment can be described thus: NCI-60 one-dose screen, 48 h (100 = growth as untreated, 0 = no growth, -100 = all killed). The settings on record: 10 µM unless noted.
For `Cc1c(C(N)=O)sc2ncn(Cc3ccccc3)c(=O)c12`, the growth was 99% (inactive).

For the compound `O=c1c(Cc2ccc(F)cc2)cc(-c2ccccc2)nn1C/C(=N/O)c1ccccc1`, the growth was 41.2% (inactive).

`FC(F)(F)c1cccc(-c2cn3c(ccc4ccccc43)n2)c1`: the growth was 104% (inactive).

For `O=c1oc2c(cnc3ccccc32)cc1-c1ccsc1`, the growth was 85.5% (inactive).

Consider `C=C(C)[C@@H]1CC[C@]2(C(=O)n3ccnc3)CC[C@]3(C)[C@H](CC[C@@H]4[C@@]5(C)CCCNC(C)(C)[C@@H]5CC[C@]43C)[C@@H]12`, for which the growth is -11.1% (active).

In the case of `COc1ccc(-n2cc(COc3ccc4c5ccnc(C)c5n(CC(C)C)c4c3)nn2)cc1`, the growth was 35.3% (inactive).

Regarding `COc1cc(-c2nc(C(=O)NCC(=O)O)nn2-c2ccc(Cl)cc2)cc(OC)c1OC`, the growth was 113% (inactive).

For `COc1cc2cc(Oc3ccc(NC(=O)Nc4cc(C(F)(F)F)cc(C(F)(F)F)c4)cc3)c(C)nc2cc1OCCN1CCCCC1`, the growth is -78.6% (active).

Take `O=S(=O)(Nc1ccc(I)c(Cl)c1)c1ccc(-c2cnc(C3CC3)o2)cc1`: the growth was -9.49% (active).

Consider `C1CCN(c2nc(N3CCCCC3)nc(N3CCOCC3)n2)CC1`, for which the growth was 107% (inactive).

Turning to `COC(=O)c1c(C)[nH]c(/C=C2\N=C(c3ccc[nH]3)C=C2OC)c1C`, the growth is -69.4% (active).

As to `CSc1nc(-c2ccc(F)cc2)c(C#N)c(N2CCOCC2)n1`, the growth is 87.3% (inactive).

`O=C1c2cccc3c(-c4ccc(-c5nc6c7ccccc7c7ccccc7c6[nH]5)cc4)ccc(c23)C(=O)N1CCN1CCNCC1`: the growth was 81.5% (inactive).

Values taken from PubChem BioAssay (NCI).
